Compound in the test: Cc1cc(ccc1-c1ccccc1)C(=O)N1CCCN(CC1)C(=O)CCl [compound 10]
Kind of test: probe-labelled cysteine peptide fold change vs DMSO (competition) (log2 fold change); higher = less target engagement (more negative = stronger competition). To be noted: THP-1, incubation time: 4 h.

The full data set covers some 21,000 targets. This sample favours those with the largest changes.
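Also: competitive profiling in live THP-1 cells: cysteine peptides tagged with an iodoacetamide desthiobiotin (IA-DTB) probe, intensity after compound treatment relative to DMSO-treated cells.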

Chain of UniProt Q14204 (Q14204 whole entry, looked up): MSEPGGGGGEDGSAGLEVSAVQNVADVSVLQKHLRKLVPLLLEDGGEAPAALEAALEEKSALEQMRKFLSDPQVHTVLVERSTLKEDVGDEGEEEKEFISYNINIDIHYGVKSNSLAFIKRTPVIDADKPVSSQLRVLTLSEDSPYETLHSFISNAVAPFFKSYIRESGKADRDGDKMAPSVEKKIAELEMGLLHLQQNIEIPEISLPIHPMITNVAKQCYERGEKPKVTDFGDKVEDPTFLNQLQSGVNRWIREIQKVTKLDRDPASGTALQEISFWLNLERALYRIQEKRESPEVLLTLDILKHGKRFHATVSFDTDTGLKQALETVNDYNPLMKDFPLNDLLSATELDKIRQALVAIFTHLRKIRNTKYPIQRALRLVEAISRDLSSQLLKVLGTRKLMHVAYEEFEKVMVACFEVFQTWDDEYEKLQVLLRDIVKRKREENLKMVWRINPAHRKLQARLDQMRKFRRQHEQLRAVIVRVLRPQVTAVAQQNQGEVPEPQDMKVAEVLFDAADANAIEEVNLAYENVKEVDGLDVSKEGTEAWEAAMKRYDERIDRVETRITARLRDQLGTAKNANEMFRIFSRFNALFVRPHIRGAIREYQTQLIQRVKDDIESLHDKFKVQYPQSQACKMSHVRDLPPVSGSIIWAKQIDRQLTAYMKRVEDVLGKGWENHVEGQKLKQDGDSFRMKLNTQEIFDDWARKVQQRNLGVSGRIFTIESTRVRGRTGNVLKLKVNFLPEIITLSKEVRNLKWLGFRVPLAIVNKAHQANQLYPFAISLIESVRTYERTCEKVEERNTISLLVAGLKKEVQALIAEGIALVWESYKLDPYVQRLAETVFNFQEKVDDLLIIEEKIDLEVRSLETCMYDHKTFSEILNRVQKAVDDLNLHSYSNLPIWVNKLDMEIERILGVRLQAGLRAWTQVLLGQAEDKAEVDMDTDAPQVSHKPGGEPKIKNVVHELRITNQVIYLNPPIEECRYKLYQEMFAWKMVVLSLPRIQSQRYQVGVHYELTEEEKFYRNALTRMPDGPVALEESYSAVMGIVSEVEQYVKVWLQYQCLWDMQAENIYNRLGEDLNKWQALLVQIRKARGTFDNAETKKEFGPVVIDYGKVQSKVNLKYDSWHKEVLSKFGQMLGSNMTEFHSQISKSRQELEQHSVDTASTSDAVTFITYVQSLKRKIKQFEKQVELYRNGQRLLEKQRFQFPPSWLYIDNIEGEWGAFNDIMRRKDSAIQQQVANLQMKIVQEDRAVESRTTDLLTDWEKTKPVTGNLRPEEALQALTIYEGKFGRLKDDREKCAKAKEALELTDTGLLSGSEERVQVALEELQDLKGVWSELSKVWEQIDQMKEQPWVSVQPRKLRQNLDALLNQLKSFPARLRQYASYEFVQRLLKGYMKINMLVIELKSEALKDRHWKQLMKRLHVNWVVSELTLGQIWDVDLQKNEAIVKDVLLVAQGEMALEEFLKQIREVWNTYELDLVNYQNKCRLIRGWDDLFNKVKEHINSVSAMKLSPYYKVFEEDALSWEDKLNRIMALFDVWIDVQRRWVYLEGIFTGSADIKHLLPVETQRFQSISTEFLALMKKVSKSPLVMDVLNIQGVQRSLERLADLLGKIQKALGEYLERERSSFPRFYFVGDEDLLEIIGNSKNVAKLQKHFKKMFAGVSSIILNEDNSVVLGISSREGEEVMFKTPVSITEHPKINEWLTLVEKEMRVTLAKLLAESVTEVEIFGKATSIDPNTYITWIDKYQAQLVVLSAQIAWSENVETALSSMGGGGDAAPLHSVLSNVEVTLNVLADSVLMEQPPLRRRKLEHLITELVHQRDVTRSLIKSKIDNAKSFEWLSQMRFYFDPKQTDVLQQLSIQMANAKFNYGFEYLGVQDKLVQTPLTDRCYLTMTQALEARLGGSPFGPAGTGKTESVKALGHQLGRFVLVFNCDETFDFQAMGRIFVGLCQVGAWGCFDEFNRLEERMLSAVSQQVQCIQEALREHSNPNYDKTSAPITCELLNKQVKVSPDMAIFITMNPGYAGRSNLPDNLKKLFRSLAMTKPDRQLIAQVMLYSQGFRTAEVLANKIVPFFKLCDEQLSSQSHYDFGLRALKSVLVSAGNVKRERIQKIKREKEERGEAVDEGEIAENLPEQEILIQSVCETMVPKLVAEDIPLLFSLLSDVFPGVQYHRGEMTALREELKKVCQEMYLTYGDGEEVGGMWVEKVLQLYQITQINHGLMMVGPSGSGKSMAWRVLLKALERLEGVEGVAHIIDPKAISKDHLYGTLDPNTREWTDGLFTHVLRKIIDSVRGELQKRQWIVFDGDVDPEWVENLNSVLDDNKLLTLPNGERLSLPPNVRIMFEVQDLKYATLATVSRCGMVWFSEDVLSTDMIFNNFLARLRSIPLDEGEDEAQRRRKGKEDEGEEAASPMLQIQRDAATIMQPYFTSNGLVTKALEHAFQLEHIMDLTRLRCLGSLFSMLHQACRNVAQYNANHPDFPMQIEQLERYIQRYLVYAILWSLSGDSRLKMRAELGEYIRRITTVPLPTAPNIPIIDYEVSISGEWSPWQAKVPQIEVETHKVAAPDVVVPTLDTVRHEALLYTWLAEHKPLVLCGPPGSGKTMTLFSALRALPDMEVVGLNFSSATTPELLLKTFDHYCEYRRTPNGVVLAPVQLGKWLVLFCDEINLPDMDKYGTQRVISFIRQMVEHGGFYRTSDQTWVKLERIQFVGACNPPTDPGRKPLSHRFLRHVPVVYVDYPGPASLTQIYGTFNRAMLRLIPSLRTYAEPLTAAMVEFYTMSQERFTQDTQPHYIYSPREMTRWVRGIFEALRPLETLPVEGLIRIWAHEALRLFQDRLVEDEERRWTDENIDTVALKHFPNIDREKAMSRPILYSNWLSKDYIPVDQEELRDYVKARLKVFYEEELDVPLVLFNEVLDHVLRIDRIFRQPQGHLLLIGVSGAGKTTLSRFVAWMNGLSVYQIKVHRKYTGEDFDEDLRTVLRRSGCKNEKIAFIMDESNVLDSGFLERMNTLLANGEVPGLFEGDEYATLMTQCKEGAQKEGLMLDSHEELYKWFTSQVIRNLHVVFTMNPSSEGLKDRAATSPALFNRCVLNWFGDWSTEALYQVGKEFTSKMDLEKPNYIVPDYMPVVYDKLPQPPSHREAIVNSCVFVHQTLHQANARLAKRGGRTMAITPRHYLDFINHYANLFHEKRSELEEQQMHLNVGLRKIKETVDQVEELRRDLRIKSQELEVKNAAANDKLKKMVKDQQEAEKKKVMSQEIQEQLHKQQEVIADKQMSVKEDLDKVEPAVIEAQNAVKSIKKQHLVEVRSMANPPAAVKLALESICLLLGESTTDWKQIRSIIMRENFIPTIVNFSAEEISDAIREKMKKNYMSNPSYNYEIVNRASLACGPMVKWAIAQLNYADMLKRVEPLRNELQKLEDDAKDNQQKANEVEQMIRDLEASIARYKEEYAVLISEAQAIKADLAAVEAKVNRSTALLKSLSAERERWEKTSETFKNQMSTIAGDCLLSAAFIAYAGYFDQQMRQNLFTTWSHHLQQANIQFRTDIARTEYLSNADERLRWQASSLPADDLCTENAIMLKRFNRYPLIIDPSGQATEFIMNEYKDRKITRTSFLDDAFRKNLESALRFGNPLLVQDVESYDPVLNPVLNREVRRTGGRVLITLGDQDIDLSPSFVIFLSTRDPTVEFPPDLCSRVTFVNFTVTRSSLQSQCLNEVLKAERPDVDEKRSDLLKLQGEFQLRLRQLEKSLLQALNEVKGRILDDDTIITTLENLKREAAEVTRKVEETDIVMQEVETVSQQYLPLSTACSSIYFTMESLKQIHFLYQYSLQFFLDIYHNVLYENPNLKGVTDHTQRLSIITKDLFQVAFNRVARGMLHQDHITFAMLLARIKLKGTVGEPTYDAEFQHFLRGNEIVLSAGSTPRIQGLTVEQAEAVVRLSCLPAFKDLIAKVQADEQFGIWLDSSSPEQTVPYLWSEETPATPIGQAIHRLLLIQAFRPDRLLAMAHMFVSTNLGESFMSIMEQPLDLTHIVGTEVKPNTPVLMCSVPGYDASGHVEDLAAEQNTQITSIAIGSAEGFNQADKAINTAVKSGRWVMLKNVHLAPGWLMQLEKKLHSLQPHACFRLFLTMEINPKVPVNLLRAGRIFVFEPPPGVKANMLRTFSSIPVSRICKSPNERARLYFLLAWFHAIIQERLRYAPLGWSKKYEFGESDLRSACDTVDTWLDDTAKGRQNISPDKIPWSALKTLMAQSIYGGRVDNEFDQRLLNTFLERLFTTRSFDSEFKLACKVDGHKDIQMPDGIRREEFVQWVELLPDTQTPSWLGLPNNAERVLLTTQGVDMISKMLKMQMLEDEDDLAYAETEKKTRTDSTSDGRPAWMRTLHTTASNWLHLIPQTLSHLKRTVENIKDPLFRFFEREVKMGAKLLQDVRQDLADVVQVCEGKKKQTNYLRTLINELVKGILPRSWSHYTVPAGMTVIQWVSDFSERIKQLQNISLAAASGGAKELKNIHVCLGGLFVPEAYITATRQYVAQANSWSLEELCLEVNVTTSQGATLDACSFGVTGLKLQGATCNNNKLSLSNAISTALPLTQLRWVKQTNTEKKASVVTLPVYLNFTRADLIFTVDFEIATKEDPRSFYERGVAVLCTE
Chain of UniProt P41091 (P41091 whole entry, looked up): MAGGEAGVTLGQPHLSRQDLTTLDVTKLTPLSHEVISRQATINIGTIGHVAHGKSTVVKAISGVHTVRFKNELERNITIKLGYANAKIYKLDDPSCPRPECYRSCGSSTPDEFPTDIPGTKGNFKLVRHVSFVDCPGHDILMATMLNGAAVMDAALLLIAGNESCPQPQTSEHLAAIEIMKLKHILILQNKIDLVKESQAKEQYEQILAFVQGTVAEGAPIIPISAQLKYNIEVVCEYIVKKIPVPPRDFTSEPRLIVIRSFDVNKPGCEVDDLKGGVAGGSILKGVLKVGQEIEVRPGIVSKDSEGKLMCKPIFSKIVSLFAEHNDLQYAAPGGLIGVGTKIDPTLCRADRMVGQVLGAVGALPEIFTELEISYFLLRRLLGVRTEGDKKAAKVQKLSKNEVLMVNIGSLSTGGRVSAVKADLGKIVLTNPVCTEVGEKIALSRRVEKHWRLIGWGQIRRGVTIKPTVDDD

As for “DYNC1I2_Q13409_331_TTPEYVFHCQSAVMSATFAK (UniProt Q13409)”, the “probe-labelled cysteine peptide fold change” value by setting is: (10 µM) 0.091; (50 µM) 0.418.
Regarding “FAM102B_Q5T8I3_254_RNTSVGSTSTGVESILEPCDEIEQK (UniProt Q5T8I3)”, the “probe-labelled cysteine peptide fold change” value is -0.237 (10 µM) and 0.149 (50 µM).
With “DSTN_P60981_163_LGGSLIVAFEGCPV (UniProt P60981)”, the “probe-labelled cysteine peptide fold change” value is -0.192 (10 µM) and -0.173 (50 µM).
On to “FAM120B_Q96EK7_547_LEALMCTNPEIK (UniProt Q96EK7)”, for which the “probe-labelled cysteine peptide fold change” value (10 µM) is -0.253 and the “probe-labelled cysteine peptide fold change” value (50 µM) was found to be 0.187.
As to “EIF3CL_B5ME19_572_TCAILCHIYHHALHSR<|>EIF3C_Q99613_571_TCAILCHIYHHALHSR (UniProt Q99613+B5ME19)”, the “probe-labelled cysteine peptide fold change” value reads like this: (10 µM) 0.0697; (50 µM) -0.279.
In the case of “FANCI_Q9NVI1_650_LEACILTQGDK (UniProt Q9NVI1)”, the “probe-labelled cysteine peptide fold change” value (10 µM) was -0.0611 and the “probe-labelled cysteine peptide fold change” value (50 µM) was -0.113.
With “EEF1B2_P24534_191_LQIQCVVEDDK<|>EEF1D_P29692_247_LQIQCVVEDDK (UniProt P29692+P24534)”, the “probe-labelled cysteine peptide fold change” value is, setting by setting: (10 µM) 0.179; (50 µM) 0.387.
For “EEF1A2_Q05639_411_SGDAAIVEMVPGKPMCVESFSQYPPLGR (UniProt Q05639)”, the “probe-labelled cysteine peptide fold change” value runs as follows: (10 µM) -0.261; (50 µM) -0.239.
For “EFTUD2_Q15029_144+148_TCFVDCLIEQTHPEIR (UniProt Q15029)”, in that order: -0.176 and -0.0405.
With “FDX1_P10109_152+155_LGCQICLTK (UniProt P10109)”, the “probe-labelled cysteine peptide fold change” value was -0.319 (10 µM) and -0.896 (50 µM).
On to “EPS15_P42566_782_IGTPTRPCPLPPGKR (UniProt P42566)”, for which the “probe-labelled cysteine peptide fold change” value (10 µM) is -0.367 and the “probe-labelled cysteine peptide fold change” value (50 µM) was -1.1.
Turning to “FBXO30_Q8TB52_90_VAEHLEMCPASVVCCTMEWNR (UniProt Q8TB52)”, the “probe-labelled cysteine peptide fold change” value is, setting by setting: (10 µM) -0.103; (50 µM) -0.0583.
As for “ELP4_Q96EB1_412_LGPGCGMMAGGK (UniProt Q96EB1)”, the “probe-labelled cysteine peptide fold change” value by setting is: (10 µM) -0.372; (50 µM) -1.07.
Regarding “ERMP1_Q7Z2K6_737_AHCEENAPLCGFPWYLPVHFLIR (UniProt Q7Z2K6)”, the “probe-labelled cysteine peptide fold change” value runs as follows: (10 µM) -0.0124; (50 µM) 0.222.
On to “EEFSEC_P57772_442_LDADIHTNTCR (UniProt P57772)”, for which the “probe-labelled cysteine peptide fold change” value is -0.204 (10 µM) and -1.14 (50 µM).
Turning to “DSTN_P60981_12_ASGVQVADEVCR (UniProt P60981)”, the “probe-labelled cysteine peptide fold change” value is, setting by setting: (10 µM) 0.0942; (50 µM) 0.212.
For “EPRS_P07814_660_NSKHEELMLGDPCLK (UniProt P07814)”, the “probe-labelled cysteine peptide fold change” value (10 µM) is -0.334 and the “probe-labelled cysteine peptide fold change” value (50 µM) is -1.37.
On to “EZH2_Q15910_260_ELTEQQLPGALPPECTPNIDGPNAK (UniProt Q15910)”, for which the “probe-labelled cysteine peptide fold change” value was -0.164 (10 µM) and 0.256 (50 µM).
The matching figures for “FAM98C_Q17RN3_340_REDGGPQCWGR (UniProt Q17RN3)”: -0.342 and -1.05.
Turning to “ETHE1_O95571_170_TDFQQGCAK (UniProt O95571)”, the “probe-labelled cysteine peptide fold change” value reads like this: (10 µM) -0.118; (50 µM) -1.3.
The matching figures for “ERLEC1_Q96DZ1_126_IESYWTYEVCHGK (UniProt Q96DZ1)”: 0.192 and 0.0829.
For “FDFT1_P37268_6_CLGHPEEFYNLVR (UniProt P37268)”, in that order: -0.238 and -0.749.
With “ELP1_O95163_23_DIQGPGNPQCFSLR (UniProt O95163)”, the “probe-labelled cysteine peptide fold change” value reads like this: (10 µM) 0.145; (50 µM) -0.213.
The matching figures for “EDC4_Q6P2E9_976_LCTQLEGLQSTVTGHVER (UniProt Q6P2E9)”: -0.0211 and 0.299.
As to “ENG_P17813_549_TGTLSCTVALRPK (UniProt P17813)”, the “probe-labelled cysteine peptide fold change” value was -0.142 (10 µM) and -0.0378 (50 µM).
For “DYNC1H1_Q14204_2712_IQFVGACNPPTDPGRKPLSHR (UniProt Q14204)”, in that order: -0.0552 and 0.27.
Regarding “DSCR3_O14972_219+221_VETCGCAEGYAR (UniProt O14972)”, the “probe-labelled cysteine peptide fold change” value runs as follows: (10 µM) -0.345; (50 µM) -2.51.
Turning to “DPH7_Q9BTV6_33_HLLACGTYQLR (UniProt Q9BTV6)”, the “probe-labelled cysteine peptide fold change” value worked out at 0.0319 (10 µM) and 0.078 (50 µM).
Turning to “FAM208A_Q9UK61_318_HVCPYAVVSFTYK (UniProt Q9UK61)”, the “probe-labelled cysteine peptide fold change” value was -0.201 (10 µM) and -0.698 (50 µM).
Take “EIF2S3_P41091_96+101_LDDPSCPRPECYR (UniProt P41091)”: the “probe-labelled cysteine peptide fold change” value runs as follows: (10 µM) -0.389; (50 µM) -0.339.
Turning to “EXOSC1_Q9Y3B2_73_ETESQLLPDVGAIVTCK (UniProt Q9Y3B2)”, the “probe-labelled cysteine peptide fold change” value is, setting by setting: (10 µM) -0.0568; (50 µM) 0.13.
Turning to “EIF2S1_P05198_98_VSPEEAIKCEDK (UniProt P05198)”, the “probe-labelled cysteine peptide fold change” value reads like this: (10 µM) -0.267; (50 µM) -1.12.
With “EEF1A1P5_Q5VTE0_363+370_GNVAGDSKNDPPMEAAGFTAQVIILNHPGQISAGYAPVLDCHMAHIACK (UniProt Q5VTE0)”, the “probe-labelled cysteine peptide fold change” value was -0.198 (10 µM) and -1.24 (50 µM).
As for “EXOSC10_Q01780_555_IAEELPKEPQGIIACCNPVPPLVR (UniProt Q01780)”, the “probe-labelled cysteine peptide fold change” value is -0.144 (10 µM) and -1.17 (50 µM).
“ERCC3_P19447_342_SGVIVLPCGAGK (UniProt P19447)”: the “probe-labelled cysteine peptide fold change” value reads like this: (10 µM) -0.235; (50 µM) -1.63.

Values taken from the supplement of paper PMC12067093, “Discovery and optimisation of a covalent ligand for TRIM25 and its application to targeted protein ubiquitination” (Chemical Science, 2025).
